Compound activity as filed in PubChem BioAssay.
Many of the other results were omitted from the sample, so hits are more common in it than they were.
Pf Dd2 growth: inhibitors of Plasmodium falciparum Dd2 growth; 120,000 tested, 4.3% active; Potency, µM (top dose mostly 28.9 µM), hits mostly inhibitors; P. falciparum Dd2 growth, SYBR Green, 72 h; active means well fitted inhibition curve with a large enough effect; further: nearly all actives have a fitted effect of over 65% in size
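Readout: SYBR Green fluorescence, 485 nm excitation, 535 nm emission, after ~16 h lysis at 37C. Before that, Dd2-infected red cells (2.5% hematocrit) grew 72 h with compound, 29 uM top final concentration.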
Hits are given with their value; 0 = inactive; [ ] = remark or other dose.

SMILES	Pf Dd2 growth
CC(C)NC(=O)[C@@H]1C[C@H](N)CN1S(=O)(=O)c1ccc2c(c1)OCCN2C	0
Cc1ccc2nc(Cl)c3cc(C(=O)N4CCCCC4)sc3c2c1	0
CCc1ccc(S(=O)(=O)c2nnn3c2nc(N2CCC(C(N)=O)CC2)c2cc(Cl)ccc23)cc1	0
O=C(NC1CCOC2(CCOCC2)C1)c1cn(CCN2CCNCC2)nn1 (stereo not drawn)	0
CCc1ccc(S(=O)(=O)c2cn(C)c3cc(N4CCN(CC)CC4)c(F)cc3c2=O)cc1	0[5.79 µM]
CC(C)CCN(C)C(C)c1cccs1 (stereo not drawn)	0
O=C(CN1CCN(c2ccc(Cl)cc2)CC1)Nc1ccc(Cl)c(C(F)(F)F)c1	0
O=C(c1ccncc1)N1CCC(Oc2ccc(-c3noc(-c4ccccc4)n3)cc2)C1 (stereo not drawn)	0[5.79 µM]
CC(C)NC[C@H]1O[C@H](Cc2cc(CN(C)Cc3ccccc3)on2)CC[C@@H]1O	11.2µM
CCN(CC)C(=O)CN1C(=O)NC(c2ccccc2OC)C2=C1COC2=O (stereo not drawn)	0
CCc1cccc(C)c1NC(=O)Nc1csc2c1CCCC2	0[5.79 µM]
CCOc1ccc2c(n1)CCN(C(=O)c1ccc(OC)cc1)C2	0
CCc1ncc(C(=O)NC(c2ccc(C)cc2)c2cccs2)cn1 (stereo not drawn)	10µM
COc1ccc(-c2cc(CC3(NCc4ccccc4O)COC3)no2)cc1	0
CC(=O)Nc1ccc(CN2CCc3nc(C4CC4)nc(-c4ccc(O)cc4)c3CC2)cc1	0
O=C(NC1CCCCC1)c1ccc(CSc2nc3cccnc3n2Cc2ccc(F)cc2)cc1	0[5.79 µM]
Cc1ccc(-c2ccc(O)cn2)c2cccnc12	0
COc1ccccc1CC(=O)N1C[C@H](c2nc(-c3ccncc3)no2)[C@@H](C)C1	0
COc1cccc(N2C(=O)CSC23C(=O)N(Cc2ccccc2F)c2ccccc23)c1 (stereo not drawn)	0
CCCN1CCc2[nH]cnc2C12CCN(C(=O)[C@H]1Cc3ccccc3CN1)CC2	0
CNC(=O)[C@@H]1CN(C(=O)CCc2ccc(OC)cc2)C[C@H]1COC	0
CCc1ccc2c(c1)c(=O)c(S(=O)(=O)c1ccc(Cl)cc1)cn2CC	0
COCCN1CCCCC(CC(=O)Nc2ccc(OC)cc2)C1=O (stereo not drawn)	0
COc1ccccc1-c1nnc([C@H]2CCN(C(C)=O)C2)o1	0
Cc1cnc(CC2CCN(C(=O)C3CC3)CC2)n1Cc1ccccc1	6.31µM
SMILES	Pf Dd2 growth
CCOc1ccc(C2c3[nH]c4ccccc4c3CCN2C(=O)CSCc2ccc(F)cc2)cc1 (stereo not drawn)	11µM
CCCS(=O)(=O)N1CC(c2noc(C3CCCN3CC3CC3)n2)C1 (stereo not drawn)	0
Cc1cccc(C)c1NC(=O)Cn1c(=O)n(Cc2ccccc2)c(=O)c2c(C)c(C(=O)N(C)C)sc21	8.9µM
COc1cccc2c1ccn2CCNC(=O)C1CC(=O)N(c2n[nH]c3ccccc23)C1 (stereo not drawn)	0
CC(C)CC(=O)Nc1c(C(=O)N2CCN(c3ccccc3F)CC2)oc2ccccc12	7.08µM
COC1C(=O)N(CC2CC2)C12CCN(S(=O)(=O)c1ccc3c(c1)OCCO3)CC2 (stereo not drawn)	0
COCCCNC(=O)c1ccc(CSc2nc3cccnc3n2Cc2ccc(OC)cc2)cc1	0
CCCn1cc(NC(=O)CC[C@H]2NC(=O)c3ccccc3NC2=O)c(C)n1	0
CCc1ccc(NC(=O)c2cc(S(=O)(=O)N3CCCCC3)c[nH]2)cc1	0
O=C(CCC1CCN(S(=O)(=O)c2cccc(F)c2)CC1)NCCCN1CCCC1=O	0
COC1C(=O)N(c2cccc(F)c2)C12CCN(S(=O)(=O)c1ccccc1C)CC2 (stereo not drawn)	13µM
Cc1cccc(CC(=O)N2CCC(Cc3nc(C(C)C)no3)CC2)c1	0
Cc1coc2c(C)c3oc(=O)c(CCC(=O)NCCc4ccc(Cl)cc4)c(C)c3cc12	0
CCn1cc(S(=O)(=O)N2CCC(Cc3ncc(C)n3Cc3ccc(F)cc3)CC2)cn1	0
CC(C)c1ccc(NC(=O)c2cnn3c(C(F)F)cc(-c4ccccc4)nc23)cc1	5µM
COc1cccc2c1OCC(C(=O)N1CCC(NS(C)(=O)=O)CC1)C2 (stereo not drawn)	0
Cc1ccc(C(CC(=O)N2CCc3ccccc3C2)c2cn(C)c3ccccc23)cc1 (stereo not drawn)	0
O=C1COCCN1C1CCN(Cc2cccnc2)CC1	0
CC(C)NC(=O)[C@@H]1C[C@H](N)CN1S(=O)(=O)c1cccc2nsnc12	0
CCN1C(=O)CCN(Cc2ccc(C)c(C)c2)CC12CCOCC2	0
CCOC(=O)C1(Cc2cccc(Cl)c2)CCCN(Cc2cnn(C)c2)C1 (stereo not drawn)	0
CCOc1ncccc1C(=O)NC(C)c1cnc(-c2ccncc2)nc1C (stereo not drawn)	0
CS(=O)(=O)N1CCC(Oc2ccc(C(=O)NCCc3cnccn3)cc2Cl)CC1	0
COC(=O)c1c(-c2ccc(Cl)cc2)noc1N1CCN(c2ccc(C(C)=O)cc2)CC1	0
COCCOc1cc(C)c2c(c1C)C[C@H](C(C)C(=O)N1CCOCC1)CC2 (stereo partly drawn)	0
SMILES	Pf Dd2 growth
CN1CCC(N(C)C(=O)C2CCN(C(=O)N3CC4CC(C3)[C@H]3CCCC(=O)N3C4)CC2)CC1 (stereo partly drawn)	0
COc1ccc(-c2cc(N3CCCC(NC(=O)c4ccc(F)c(Cl)c4)C3)n[nH]2)cc1 (stereo not drawn)	0
COC1CCN(C(=O)C(C)(C)Oc2nn(CCOc3ccccc3)c3ccccc23)CC1	0
O=C(CN1CC2CC(C1)[C@H]1CCCC(=O)N1C2)NCc1ccccc1F (stereo partly drawn)	0
COCCNC(=O)[C@@H]1Cc2cn(Cc3ccccn3)c3cccc(c23)[C@H](CC(C)C)N1	0
CCc1ccc(C(=O)N2[C@@H]3CC[C@H]2CC(NC(=O)c2ccncc2)C3)cc1 (stereo partly drawn)	0
Cc1ccc(CNC(=O)N2C[C@@H](Oc3cccnc3)C[C@H]2C(=O)N2CCOCC2)cc1	0
CN(C)c1ncnc2sc3c(c12)CCN(Cc1ccncc1)C3	0
COc1ccccc1CC(=O)Nc1ccc2c(N3CCCCC3)ncnc2c1	14.1µM
CC(=O)N1CCCC(Cc2ncc(C)n2C(C)C)C1 (stereo not drawn)	0
CC(=O)N1CCN(C[C@@H]2C=C(C)[C@H](Cc3nnc(-c4ccncc4)o3)C[C@H]2C(C)C)CC1	11.2µM
Cc1cc(Cl)ccc1-c1cccc(CN)c1	14µM
CCC(=O)N1CCc2cc(Br)cc(S(=O)(=O)CCC(=O)N3CCN(c4cc(C)ccc4C)CC3)c21	0
COc1ccc2[nH]cc(CCNC(=O)C3(Cc4ccccc4)CCCCC(=O)N3)c2c1 (stereo not drawn)	2µM
Cc1cnn(Cc2c(C(=O)N3C[C@@H](C(N)=O)[C@H](c4nc(C)no4)C3)noc2C)c1	0
CSCC(=O)N1CCC(c2nnc(CN3CCN(C)CC3)n2C)CC1	0
Cc1ccc(-c2nnc(Nc3cccc(Cl)c3)c3ccccc23)cc1S(=O)(=O)N1CCOCC1	0
C[C@@]1(NC(=O)Cc2ccccc2)OC[C@H]2CC[C@@H](C(=O)Nc3ccc(OC(F)(F)F)cc3)N2C1=O	0
CC#CCn1cc2c3c(cccc31)[C@H](CC(C)C)N[C@H](C(=O)N1CCN(CCO)CC1)C2	10µM
CCOc1ccc2c(c1)c(=O)c(S(=O)(=O)c1ccc(CC)cc1)cn2Cc1cccc(Cl)c1	10µM
O=C(Nc1ccncn1)[C@@H]1C[C@@H](c2ccc(F)cc2)N(Cc2ccccc2)C1	0
